The whole screen tested about 5,500 compounds, of which about 2,000 (36%) were called active. Another 18% or so got no clear call; they are omitted. Cut-off read from the data, not from the text of the source: active = normalized growth mostly below about 0.91 (no sharp cut-off); inconclusive = no clear call, values can overlap the other calls; inactive = mostly above about 0.92. The list shows a part of the results.
Assay: chemical genetic growth profiling, strain panel (AID 1159580);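 note: tested at 20 µM; growth read once vehicle control cultures reached saturation at 30 °C; 1 = growth at the plate median or of vehicle wells; lower values mean less growth of the strain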
Details: growth OD

Measured: normalized growth

CCCCCCCCNC(C)C(O)c1ccc(SC(C)C)cc1 (stereo not drawn)
inactive: S. cerevisiae deletion strains, locus YKL068W, active compounds read low 1.02 | S. cerevisiae deletion strains, locus YKL085W, strain MDH1 (second series), active compounds read low 0.936 | S. cerevisiae deletion strains, locus YKL085W, strain MDH1, active compounds read low 0.936 | S. cerevisiae deletion strains, locus YLR113W, strain HOG1, active compounds read low 1.04 | S. cerevisiae deletion strains, locus YNL183C, strain NPR1, active compounds read low 0.916 | S. cerevisiae deletion strains, locus YOR231W, strain MKK1, active compounds read low 0.892 | S. cerevisiae deletion strains, locus YPL256C, strain CLN2, active compounds read low 0.981 | S. cerevisiae deletion strains, locus YPR141C, strain kar3, active compounds read low 1.06
active: S. cerevisiae deletion strains, locus YKL009W, strain mrt4, active compounds read low 0.843 | S. cerevisiae deletion strains, locus YKL160W, strain elf1, active compounds read low 0.0721 | S. cerevisiae deletion strains, locus YKL190W, strain CNB1, active compounds read low 0.0442 | S. cerevisiae deletion strains, locus YKR001C, strain vps1, active compounds read low 0.0592 | S. cerevisiae deletion strains, locus YKR026C, strain gcn3, active compounds read low 0.0783 | S. cerevisiae deletion strains, locus YKR091W, strain srl3, active compounds read low 0.0575 | S. cerevisiae deletion strains, locus YLL001W, strain dnm1, active compounds read low 0.0576 | S. cerevisiae deletion strains, locus YLL026W, active compounds read low 0.0545 | S. cerevisiae deletion strains, locus YLL041C, strain sdh2, active compounds read low 0.0563 | S. cerevisiae deletion strains, locus YLR027C, strain aat2, active compounds read low 0.053 | S. cerevisiae deletion strains, locus YLR039C, strain RIC1, active compounds read low 0.0765 | S. cerevisiae deletion strains, locus YLR058C, strain SHM2, active compounds read low 0.0441 | S. cerevisiae deletion strains, locus YLR102C, strain apc9, active compounds read low 0.0595 | S. cerevisiae deletion strains, locus YLR221C, strain rsa3, active compounds read low 0.0556 | S. cerevisiae deletion strains, locus YLR258W, strain gsy2, active compounds read low 0.0584 | S. cerevisiae deletion strains, locus YLR262C, strain YPT6 (second series), active compounds read low 0.0924 | S. cerevisiae deletion strains, locus YLR262C, strain YPT6, active compounds read low 0.0999 | S. cerevisiae deletion strains, locus YLR268W, strain sec22, active compounds read low 0.0594 | S. cerevisiae deletion strains, locus YLR320W, strain mms22, active compounds read low 0.0684 | S. cerevisiae deletion strains, locus YLR330W, strain CHS5, active compounds read low 0.0493 | S. cerevisiae deletion strains, locus YLR342W, strain FKS1 (second series), active compounds read low 0.06 | S. cerevisiae deletion strains, locus YLR342W, strain FKS1, active compounds read low 0.0614 | S. cerevisiae deletion strains, locus YLR357W, strain rsc2, active compounds read low 0.111 | S. cerevisiae deletion strains, locus YLR370C, strain arc18, active compounds read low 0.0598 | S. cerevisiae deletion strains, locus YLR371W, strain rom2, active compounds read low 0.0595 | S. cerevisiae deletion strains, locus YLR384C, strain iki3, active compounds read low 0.0596 | S. cerevisiae deletion strains, locus YLR418C, strain cdc73, active compounds read low 0.0837 | S. cerevisiae deletion strains, locus YML016C, strain PPZ1, active compounds read low 0.0438 | S. cerevisiae deletion strains, locus YML032C, strain rad52, active compounds read low 0.0627 | S. cerevisiae deletion strains, locus YML120C, strain ndi1, active compounds read low 0.0554 | S. cerevisiae deletion strains, locus YML124C, strain tub3, active compounds read low 0.0561 | S. cerevisiae deletion strains, locus YMR058W, strain fet3, active compounds read low 0.0583 | S. cerevisiae deletion strains, locus YMR078C, strain ctf18, active compounds read low 0.0681 | S. cerevisiae deletion strains, locus YMR125W, strain sto1, active compounds read low 0.0638 | S. cerevisiae deletion strains, locus YMR129W, active compounds read low 0.057 | S. cerevisiae deletion strains, locus YMR205C, strain PFK2, active compounds read low 0.0745 | S. cerevisiae deletion strains, locus YMR223W, strain ubp8, active compounds read low 0.0556 | S. cerevisiae deletion strains, locus YMR231W, strain pep5, active compounds read low 0.0629 | S. cerevisiae deletion strains, locus YMR263W, strain SAP30, active compounds read low 0.0563 | S. cerevisiae deletion strains, locus YMR307W, strain GAS1, active compounds read low 0.113 | S. cerevisiae deletion strains, locus YNL067W, strain RPL9B, active compounds read low 0.0464 | S. cerevisiae deletion strains, locus YNL071W, strain lat1, active compounds read low 0.0586 | S. cerevisiae deletion strains, locus YNL128W, strain TEP1, active compounds read low 0.0711 | S. cerevisiae deletion strains, locus YNL209W, strain ssb2, active compounds read low 0.057 | S. cerevisiae deletion strains, locus YNL233W, strain BNI4, active compounds read low 0.0511 | S. cerevisiae deletion strains, locus YNL248C, strain rpa49, active compounds read low 0.0589 | S. cerevisiae deletion strains, locus YNL250W, strain rad50, active compounds read low 0.849 | S. cerevisiae deletion strains, locus YNL271C, strain bni1, active compounds read low 0.501 | S. cerevisiae deletion strains, locus YNL298W, strain CLA4, active compounds read low 0.357 | S. cerevisiae deletion strains, locus YNL307C, strain MCK1, active compounds read low 0.0662 | S. cerevisiae deletion strains, locus YNL322C, strain KRE1 (second series), active compounds read low 0.0644 | S. cerevisiae deletion strains, locus YNR049C, strain mso1, active compounds read low 0.0544 | S. cerevisiae deletion strains, locus YNR052C, strain pop2, active compounds read low 0.0594 | S. cerevisiae deletion strains, locus YOL006C, strain TOP1, active compounds read low 0.0984 | S. cerevisiae deletion strains, locus YOL012C, strain htz1 0.143 | S. cerevisiae deletion strains, locus YOL147C, strain pex11, active compounds read low 0.056 | S. cerevisiae deletion strains, locus YOR001W, strain rrp6, active compounds read low 0.0598 | S. cerevisiae deletion strains, locus YOR061W, strain CKA2, active compounds read low 0.0463 | S. cerevisiae deletion strains, locus YOR069W, strain VPS5, active compounds read low 0.0445 | S. cerevisiae deletion strains, locus YOR070C, strain gyp1, active compounds read low 0.0552 | S. cerevisiae deletion strains, locus YOR080W, strain dia2, active compounds read low 0.0613 | S. cerevisiae deletion strains, locus YOR083W, strain WHI5, active compounds read low 0.0558 | S. cerevisiae deletion strains, locus YOR106W, strain vam3, active compounds read low 0.0599 | S. cerevisiae deletion strains, locus YOR136W, strain idh2, active compounds read low 0.0657 | S. cerevisiae deletion strains, locus YOR144C, strain elg1, active compounds read low 0.0549 | S. cerevisiae deletion strains, locus YOR184W, strain ser1, active compounds read low 0.0604 | S. cerevisiae deletion strains, locus YOR265W, strain rbl2, active compounds read low 0.056 | S. cerevisiae deletion strains, locus YOR270C, strain vph1, active compounds read low 0.0763 | S. cerevisiae deletion strains, locus YOR290C, strain snf2, active compounds read low 0.0566 | S. cerevisiae deletion strains, locus YOR316C, strain cot1, active compounds read low 0.057 | S. cerevisiae deletion strains, locus YPL051W, strain arl3, active compounds read low 0.0586 | S. cerevisiae deletion strains, locus YPL055C, strain LGE1, active compounds read low 0.0576 | S. cerevisiae deletion strains, locus YPL078C, strain atp4, active compounds read low 0.0619 | S. cerevisiae deletion strains, locus YPL106C, strain sse1, active compounds read low 0.0837 | S. cerevisiae deletion strains, locus YPL240C, strain hsp82, active compounds read low 0.0552 | S. cerevisiae deletion strains, locus YPR119W, strain clb2, active compounds read low 0.0589 | S. cerevisiae deletion strains, locus YPR163C, strain tif3, active compounds read low 0.0677 | S. cerevisiae deletion strains, locus YPR167C, strain met16, active compounds read low 0.0591 | S. cerevisiae deletion strains, strain wtn01, active compounds read low 0.0573 | S. cerevisiae strains, strain wild type, active compounds read low 0.0449

From PubChem BioAssay AID1159580 (chemical genetic matrix, 2015)
